Inconclusive results are not listed. The source made the active and inactive calls. Unless noted, calls come from the whole dose curve.
Assays:
[1] = Nuclear factor erythroid 2-related factor 2/antioxidant responsive element (Nrf2/ARE) small molecule agonists: qHTS cell viability counter screen in human keratinocytes (AID 1919968; active = well fitted curve in the direction sought with a large enough effect in the repeat runs; an effect the other way counts as inactive or inconclusive; note: nearly all actives have a fitted effect of over 55% in size)
In short: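 Seed 1,500 KeratinoSens cells per well, then incubate 5 h at 37 C/5% CO2. Add compounds in DMSO and incubate 23 h. Add CellTiter-Fluor, wait 1 h and read fluorescence.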

[2] = biological target: Gonadotropin-releasing hormone receptor (Homo sapiens) (UniProt P30968); assay: Human gonadotropin-releasing hormone receptor (GnRHR) small molecule agonists, calcium flux assay in GnRHR-HEK293 cells (AID 1920063); note: nearly all actives have a fitted effect of over 35% in size
In short: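 Cells: HEK293 stably expressing human GnRHR. Steps: overnight (18 h) culture, 1 h calcium dye loading at 37 C, compound addition, kinetic fluorescence read at 480/540 nm. Each compound tested at 15 concentrations in triplicate.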

[3] = biological target: KiSS-1 receptor (Homo sapiens) (UniProt Q969F8); assay: Human kisspeptin (KISS1R) small molecule agonists, calcium flux assay in KISS1R-HEK293 cells (AID 1920064; active = well fitted curve in the direction sought with a large enough effect in the repeat runs; an effect the other way counts as inactive or inconclusive)
In short: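 Cells plated and incubated 18 h; dye added, 1 h at 37 C; compounds in DMSO pinned in; signal read at 480/540 nm every second for 3 min. Each compound tested at 15 concentrations in triplicate.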

[4] = G protein-coupled receptor (GPCR) small molecule agonists, calcium flux assay: HEK293 wild type cell line counter screen (AID 1920065)
In short: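 Counter-screen of the Tox21 10K library for non-specific calcium release: dye-loaded cells received compounds in DMSO and were monitored by kinetic fluorescence (480/540 nm, 3 min). Fifteen concentrations, run in triplicate.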

[5] = p53 small molecule agonists, cell-based qHTS assay with human liver microsomes (AID 1963577);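 note: p53 response element beta-lactamase reporter cells with liver microsomes plus NADPH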
In short: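 HLM-supplemented p53RE-bla reporter assay: 16 h compound exposure at 37 C, microsomes and NADPH each 0.5 mg/mL final, read by fluorescence intensity.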

[6] = p53 small molecule agonists, cell-based qHTS assay with rat liver microsomes (AID 1963578)
In short: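 Quantitative HTS of the Tox21 10K library: p53RE-bla cells, rat liver microsomes plus NADPH at 0.5 mg/mL final each, 16 h at 37 C, beta-lactamase fluorescence detection.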

[7] = p53 small molecule agonists, cell-based qHTS assay with human liver microsomes: qHTS cell viability counter screen (AID 1963579); note: nearly all actives have a fitted effect of over 45% in size
In short: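 Viability of p53RE-bla cells is measured as CellTiter-Glo luminescence following a 16 h, 37 C incubation with compound, liver microsomes from human donors and NADPH.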

[8] = p53 small molecule agonists, cell-based qHTS assay with rat liver microsomes: qHTS cell viability counter screen (AID 1963580); note: nearly all actives have a fitted effect of over 45% in size
In short: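 Viability is assessed in parallel with the p53 reporter read: HCT-116 p53RE-bla cells receive compounds plus rat microsomes and NADPH (0.5 mg/mL final apiece), incubate 16 h at 37 C, and then CellTiter-Glo luminescence is recorded.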

[9] = p53 small molecule agonists, cell-based qHTS assay: qHTS cell viability counter screen (AID 1963581); note: nearly all actives have a fitted effect of over 45% in size
In short: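 Cells: HCT-116 with p53 response element-driven beta-lactamase. Treatment: 16 h, 37 C, compounds in DMSO. Read: CellTiter-Glo luminescence after 30 min RT.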

[10] = p53 small molecule agonists, cell-based qHTS assay (AID 1963582; active = well fitted activation curve with a large enough effect in the signal ratio in the repeat runs, not every such curve was filed as active; the % refers to the signal ratio)
In short: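 Quantitative HTS in p53RE-bla cells: after a 5 h settling period, compounds delivered in DMSO were left on cells for 16 h at 37 C, and reporter induction was measured as fluorescence following 2 h substrate loading.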

[11] = biological target: 5-hydroxytryptamine receptor 2A (Homo sapiens) (UniProt P28223); assay: 5-hydroxytryptamine receptor 2A (HTR2A) small molecule antagonists, cell-based qHTS assay (AID 1963586); note: nearly all actives have a fitted effect of over 45% in size
In short: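 Antagonist-mode intracellular calcium assay: DOI (4 nM) added after 5 min compound pre-incubation at room temperature to dye-loaded HTR2A-CHO cells. Fluorescence followed for 3 min, sampled every second.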

[12] = biological target: 5-hydroxytryptamine receptor 2A (Homo sapiens) (UniProt P28223); assay: 5-hydroxytryptamine receptor 2A (HTR2A) small molecule agonists, cell-based qHTS assay (AID 1963587); note: nearly all actives have a fitted effect of over 30% in size
In short: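 CHO cells stably expressing human HTR2A, plated 18 h, loaded with calcium dye 1 h at 37 C. Agonist mode: compounds added and intracellular calcium fluorescence recorded kinetically for 2 min at 1 sec intervals.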

[13] = biological target: Muscarinic acetylcholine receptor M1 (Homo sapiens) (UniProt P11229); assay: Cholinergic receptor muscarinic 1 (CHRM1) small molecule antagonists, cell-based qHTS assay (AID 1963588); note: nearly all actives have a fitted effect of over 40% in size
In short: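 CHRM1-CHO calcium-flux assay, antagonist mode. Cells were seeded 18 h, dye-loaded 1 h at 37 C and given compound for 5 min at RT, then acetylcholine was added at 50nM. FDSS fluorescence was read 3 min; 15 concentrations, three runs.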

[14] = biological target: Muscarinic acetylcholine receptor M1 (Homo sapiens) (UniProt P11229); assay: Cholinergic receptor muscarinic 1 (CHRM1) small molecule agonists, cell-based qHTS assay (AID 1963589); note: nearly all actives have a fitted effect of over 35% in size
In short: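 Agonist-mode qHTS in CHO cells stably carrying human muscarinic M1. Intracellular calcium is tracked by fluorescence every second after compound transfer; each compound runs at 15 concentrations in three independent runs.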

[15] = cAMP Responsive Elements (CRE) small molecule agonists, cell-based qHTS assay (AID 1963590)
In short: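 Agonist mode qHTS in CRE-bla HEK 293T cells: compounds dosed from DMSO for 3 h at 37 C/5% CO2, followed by LiveBLAzer B/G FRET substrate for 2 h at room temperature.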

[16] = cAMP Responsive Elements (CRE) small molecule antagonists, cell-based qHTS assay (AID 1963591; active = well fitted inhibition curve with a large enough effect in the signal ratio in the repeat runs, not every such curve was filed as active; the % refers to the signal ratio)
In short: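 Antagonist mode: test compounds are co-incubated with the adenylyl cyclase activator NKH477 (0.25 uM final) on CRE-bla HEK293T cells for 3 h at 37 °C, followed by LiveBLAzer substrate loading.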

[17] = biological target: Beta-2 adrenergic receptor (Homo sapiens) (UniProt P07550); assay: Adrenergic beta2 receptor (ADRB2) small molecule antagonists, cell-based qHTS assay (AID 1963592); note: series mostly up to about 92 µM; nearly all actives have a fitted effect of over 50% in size
In short: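 Cells (CHO, stable ADRB2 overexpression) incubated 18-20hr at 37C; compounds added from DMSO; agonist mix (1nM isoproterenol, 100uM IBMX, 25uM Ro-20-1724) added; 0.5hr RT; d2-cAMP and anti-cAMP-cryptate added; 1hr RT; 665/615 nm read.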

[18] = biological target: D(2) dopamine receptor (Homo sapiens) (UniProt P14416); assay: Dopamine D2 receptor (DRD2) small molecule agonists, cell-based qHTS assay (AID 1963594); note: nearly all actives have a fitted effect of over 35% in size
In short: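 HEK293 cells stably expressing human DRD2, pre-treated with PDE inhibitor Ro20-1724 (0.1 mM final) and compound 10 min at room temperature, then stimulated with NKH477 (200nM […]) for 30 min. cAMP read by HTRF (665/620 nm).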

[19] = biological target: D(2) dopamine receptor (Homo sapiens) (UniProt P14416); assay: Dopamine D2 receptor (DRD2) small molecule antagonists, cell-based qHTS assay (AID 1963595; active = well fitted inhibition curve with a large enough effect in the signal ratio in the repeat runs, with a control signal flat; the % refers to the signal ratio)
In short: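 DRD2-HEK293; 0.1 mM Ro20-1724; cpd 10 min RT; NKH477 200 nM + quinpirole 12 nM, 30 min RT; HTRF cAMP (cAMP-d2/anti-cAMP cryptate), 665/620 nm ratio after 1 h.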

Measured: Potency

Chain of Gonadotropin-releasing hormone receptor (Homo sapiens) (P30968 whole entry, looked up): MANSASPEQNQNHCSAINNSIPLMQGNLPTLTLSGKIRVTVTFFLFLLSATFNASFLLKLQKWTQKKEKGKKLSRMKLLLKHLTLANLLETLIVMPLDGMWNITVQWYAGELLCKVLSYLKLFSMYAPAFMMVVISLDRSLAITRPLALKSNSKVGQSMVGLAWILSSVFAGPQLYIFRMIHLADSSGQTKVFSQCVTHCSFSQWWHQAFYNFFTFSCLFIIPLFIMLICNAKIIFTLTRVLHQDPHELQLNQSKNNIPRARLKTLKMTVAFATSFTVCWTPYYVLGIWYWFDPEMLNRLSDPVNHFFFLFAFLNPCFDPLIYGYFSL
Chain of 5-hydroxytryptamine receptor 2A (Homo sapiens) (P28223 whole entry, looked up): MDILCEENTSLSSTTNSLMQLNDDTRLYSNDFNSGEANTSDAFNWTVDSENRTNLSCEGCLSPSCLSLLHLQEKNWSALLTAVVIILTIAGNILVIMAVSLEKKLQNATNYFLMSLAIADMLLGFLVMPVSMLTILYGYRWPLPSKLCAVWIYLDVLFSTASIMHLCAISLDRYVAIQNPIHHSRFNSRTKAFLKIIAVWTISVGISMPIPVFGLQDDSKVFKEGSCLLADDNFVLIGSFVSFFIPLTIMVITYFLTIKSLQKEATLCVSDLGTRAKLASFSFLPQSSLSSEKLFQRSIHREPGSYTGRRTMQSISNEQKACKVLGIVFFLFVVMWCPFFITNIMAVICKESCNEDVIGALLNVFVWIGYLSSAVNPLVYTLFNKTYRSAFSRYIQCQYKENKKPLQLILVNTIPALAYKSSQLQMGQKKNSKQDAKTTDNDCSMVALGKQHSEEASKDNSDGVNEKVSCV
Chain of Beta-2 adrenergic receptor (Homo sapiens) (P07550 whole entry, looked up): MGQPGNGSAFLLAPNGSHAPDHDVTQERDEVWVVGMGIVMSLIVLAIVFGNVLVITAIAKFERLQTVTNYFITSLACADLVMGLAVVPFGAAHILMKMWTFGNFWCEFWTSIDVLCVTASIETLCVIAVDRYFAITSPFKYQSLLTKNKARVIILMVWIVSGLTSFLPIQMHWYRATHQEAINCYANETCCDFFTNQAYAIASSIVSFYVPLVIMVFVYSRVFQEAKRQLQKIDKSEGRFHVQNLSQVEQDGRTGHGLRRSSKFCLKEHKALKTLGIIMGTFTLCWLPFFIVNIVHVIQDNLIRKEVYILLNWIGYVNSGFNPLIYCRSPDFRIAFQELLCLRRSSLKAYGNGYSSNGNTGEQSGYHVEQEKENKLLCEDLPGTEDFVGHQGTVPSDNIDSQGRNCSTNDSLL
Chain of D(2) dopamine receptor (Homo sapiens) (P14416 whole entry, looked up): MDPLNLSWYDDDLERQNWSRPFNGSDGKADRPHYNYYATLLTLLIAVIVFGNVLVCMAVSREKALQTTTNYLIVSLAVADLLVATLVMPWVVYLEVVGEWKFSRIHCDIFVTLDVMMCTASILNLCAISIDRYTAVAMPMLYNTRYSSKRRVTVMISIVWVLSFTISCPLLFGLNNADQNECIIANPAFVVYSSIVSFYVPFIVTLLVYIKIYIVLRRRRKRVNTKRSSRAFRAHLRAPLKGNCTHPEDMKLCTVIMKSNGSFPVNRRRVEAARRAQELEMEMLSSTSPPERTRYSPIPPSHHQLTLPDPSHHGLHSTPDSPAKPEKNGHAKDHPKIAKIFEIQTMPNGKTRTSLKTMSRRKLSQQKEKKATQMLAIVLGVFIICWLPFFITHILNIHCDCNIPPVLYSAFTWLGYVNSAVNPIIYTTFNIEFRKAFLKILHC
Chain of Muscarinic acetylcholine receptor M1 (Homo sapiens) (P11229 whole entry, looked up): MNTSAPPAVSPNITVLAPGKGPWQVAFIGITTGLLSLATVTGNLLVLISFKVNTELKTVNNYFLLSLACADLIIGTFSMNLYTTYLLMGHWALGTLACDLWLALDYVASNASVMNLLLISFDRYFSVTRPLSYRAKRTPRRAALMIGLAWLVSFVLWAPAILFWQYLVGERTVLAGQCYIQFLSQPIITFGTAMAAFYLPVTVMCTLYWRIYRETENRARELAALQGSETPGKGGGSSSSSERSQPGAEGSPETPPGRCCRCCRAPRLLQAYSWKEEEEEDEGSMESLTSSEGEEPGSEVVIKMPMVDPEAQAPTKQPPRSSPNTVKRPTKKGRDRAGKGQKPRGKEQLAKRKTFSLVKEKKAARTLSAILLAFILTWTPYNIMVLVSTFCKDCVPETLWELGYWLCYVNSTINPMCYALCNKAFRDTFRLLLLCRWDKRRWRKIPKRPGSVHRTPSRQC
Chain of KiSS-1 receptor (Homo sapiens) (Q969F8 whole entry, looked up): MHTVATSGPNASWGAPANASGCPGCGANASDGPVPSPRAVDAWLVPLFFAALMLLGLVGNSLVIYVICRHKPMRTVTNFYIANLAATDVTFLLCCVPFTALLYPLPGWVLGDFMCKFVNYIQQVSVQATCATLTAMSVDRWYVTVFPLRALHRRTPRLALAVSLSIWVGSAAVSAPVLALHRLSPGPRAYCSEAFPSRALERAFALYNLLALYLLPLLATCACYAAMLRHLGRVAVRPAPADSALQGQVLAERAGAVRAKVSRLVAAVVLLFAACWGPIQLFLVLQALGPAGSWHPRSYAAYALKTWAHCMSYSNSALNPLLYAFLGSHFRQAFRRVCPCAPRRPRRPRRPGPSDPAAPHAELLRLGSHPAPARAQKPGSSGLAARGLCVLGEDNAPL

CC1=C(CC=O)C(C)(C)CCC1
inactive: [1] | [2] | [3] | [4] | [5] | [6] | [7] | [8] | [9] | [10] | [11] | [12] | [13] | [14] | [15] | [16] | [17] | [18] | [19]

CCOC(=O)Cn1cccc1-c1nc(-c2ccc(OC)cc2)c(-c2ccc(OC)cc2)s1
inactive: [1] | [2] | [3] | [4] | [5] | [6] | [7] | [8] | [9] | [10] | [12] | [13] | [14] | [15] | [16] | [17] | [18] | [19]

O=C(C(Cl)Cl)N1CCOC12CCCCC2
inactive: [1] | [2] | [3] | [4] | [5] | [6] | [7] | [8] | [9] | [10] | [11] | [12] | [13] | [14] | [15] | [16] | [17] | [18] | [19]

CCCCCCOC(=O)CCCCC(=O)OCCCCCC
inactive: [1] | [2] | [3] | [4] | [5] | [6] | [7] | [8] | [9] | [10] | [11] | [12] | [13] | [14] | [15] | [16] | [17] | [18] | [19]

O=S(=O)(O)c1ccc(Cl)cc1
inactive: [1] | [2] | [3] | [4] | [5] | [6] | [7] | [8] | [9] | [10] | [11] | [12] | [13] | [15] | [16] | [17] | [19]

C=CC(=O)OCCCl
inactive: [1] | [2] | [3] | [4] | [5] | [6] | [7] | [8] | [9] | [10] | [11] | [12] | [13] | [14] | [15] | [16] | [18] | [19]
